Measured values taken from PubChem BioAssay (NCI).
About 83,000 compounds went through this panel and 20% of them were active in at least one assay; those are over-represented in the sample as a whole.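 Interpretation: 100, growth as untreated; towards 0, rising growth inhibition; 0, no net growth; 0 to -100, cell death. Compounds scoring below 10 were considered active.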 Unmarked numbers belong to inactive results. The source made the active and inactive calls.

Each compound was assayed on MDA-MB-468 breast (assay: NCI-60 one-dose screen, 48 h (100 = growth as untreated, 0 = no growth, -100 = all killed)). Details: 10 µM unless noted.
`COc1cc(OC)c2c(=O)c(O)c(-c3ccccc3)oc2c1` showed a growth of 75.5%.
Work on `COc1ccc(-c2cn[nH]c2-c2cc(OC)c(OC)c(OC)c2)cc1` yielded a growth of 11.8%.
In the case of `CC(C)=CC/C=C(/C)[C@H]1CC[C@]2(C)[C@@H]1CC[C@@H]1[C@@]3(C)CCC(=O)NC(C)(C)[C@@H]3CC[C@]12C`, the growth is reported as -17.7% [100 µM] (active).
Work on `Cc1cc(=O)n(C(=S)Nc2ccc(Cl)cc2)c2cc(O)ccc12` yielded a growth of 98.7%.
Compound `Clc1cccc(/C=N/Nc2nc(N/N=C/c3cccc(Cl)c3)nc(N3CCOCC3)n2)c1` has a growth of 30.8%.
With `CCc1oc2ccccc2c1C(=O)c1cc(Br)c(O)c(Br)c1` the growth was 6.28% (active).
With `COC(=O)[C@H](Cc1ccccc1)NC(=O)[C@@H](OC)[C@@H]1Cc2cc3cc(OC4CC(OC5CC(O)C(O)C(C)O5)C(O)C(C)O4)c(C)c(O)c3c(O)c2C(=O)[C@H]1OC1CC(OC2CC(OC3CC(C)(O)C(O)C(C)O3)C(O)C(C)O2)C(O)C(C)O1` (stereo not given in full) the growth was -36.7% (active).
`COc1cc(-c2cc(-c3ccc(N(C)C)cc3)nc(N3CCC(O)CC3)c2C#N)cc(OC)c1OC` was tested, and the growth was -21.2% (active).
`Cc1cn(-c2cc(NC(=O)c3cncc(C#Cc4cnc5ccc(O[C@@H]6CCOC6)nn45)c3)cc(C(F)(F)F)c2)cn1` was tested, and the growth was -74.8% (active).
`O=S(Nc1ccccc1)c1ccc(Cl)cc1` (stereo not given) showed a growth of 91.5%.
`COc1ccc(C2Nc3nc(SC)nc(N)c3N=C3c4ccccc4CCC32)cc1` (stereo not given) showed a growth of 102%.
Compound `Cc1cc(C(=O)Nc2ncnc3nc[nH]c23)no1` has a growth of 96.4%.
Work on `COC(=O)C(CCC(=O)CCl)N1C(=O)c2ccccc2C1=O` (stereo not given) yielded a growth of 32.1%.
`Cc1ccnc(NC(c2ccccc2)c2ccc3cccnc3c2O)c1` (stereo not given) showed a growth of 24.9%.
Compound `Clc1ccc(OCc2nc(-c3ccccc3)n[nH]2)c(Cl)c1` has a growth of 99.1%.
In the case of `FC(F)(F)c1ccc2nc(-c3nc(-c4ccccc4)n4ccccc34)[nH]c2c1`, the growth is reported as 83.4%.
Work on `O=c1[nH]nc(-c2ccccc2)c2sc(NC(=S)Nc3ccc(Cl)cc3)nc12` yielded a growth of 95.6%.
Work on `COc1ccc(N2C(=O)C(Oc3ccccc3)C2c2ccc(C)cc2)cc1` (stereo not given) yielded a growth of 122%.
`Cc1cc(=O)[nH]c(N/N=C/c2cc(Br)ccc2O)n1` was tested, and the growth was 3.37% (active).
`Cn1cc(-c2nc(-c3cn(C)c4ncccc34)cs2)c2ccccc21` was tested, and the growth was -21.1% (active).
`COc1ccc(OC)c(Nc2nnc(-c3cc(OC)c(OC)c(OC)c3)o2)c1` was tested, and the growth was 92%.
With `CCN(CC)CCCCCCCNc1c2ccc(Cl)cc2nc2ccc(OC)cc12` the growth was -86.6% (active).
`Cc1cc2c(C#N)n3c(c2cc1C)C(=O)C(c1ccccc1)Oc1ccccc1-3` (stereo not given) gave a growth of 50%.
With `COC1CCN(Cc2ccc3c(NNC(=O)c4cnccn4)nc4cc(F)ccc4n23)C1` (stereo not given) the growth was -32.1% (active).
In the case of `CCN(CC)CCCNc1nccc2ccc(Cl)cc12`, the growth is reported as 97.5%.
For `NS(=O)(=O)c1ccc(-n2cc(CN3CCNCC3)nn2)cc1`, the growth was -22.4% (active).
Work on `Cc1ccc(S(=O)(=O)O)c(C)c1` yielded a growth of 107%.
With `Cc1ccc(S(=O)(=O)c2nc(-c3ccc(F)cc3)oc2S(C)(=O)=O)cc1` the growth was 57.7%.
`Cc1ccccc1CC(N)C(=O)O` (stereo not given) showed a growth of 117%.
`Ic1ccccc1-c1ccccc1` gave a growth of 103%.
With `CC(=O)OC(C)COc1ccc(-c2ccccc2)cc1` (stereo not given) the growth was 98.4%.
Work on `CN(C)c1ccc(/C=N/Nc2nc(N/N=C/c3ccc(N(C)C)cc3)nc(N3CCCCC3)n2)cc1` yielded a growth of 36.3%.
In the case of `Cc1ccc(S(N)(=O)=O)cc1Cl`, the growth is reported as 111%.
Compound `COc1ccc(-c2nn(-c3ccc(NC(=O)c4cc(C(F)(F)F)cc(C(F)(F)F)c4)cc3)cc2-c2ccncc2)cc1Cl` has a growth of 77.1%.
Compound `O=C(CC(=O)Nc1cccc(C(=O)O)c1)Nc1cccc(C(=O)O)c1` has a growth of 108%.
`C=C1C(=O)O[C@H]2[C@H]1CC/C(Cn1cc(CCC)nn1)=C\CC[C@@]1(C)O[C@@H]21` was tested, and the growth was -31.7% (active).
In the case of `Nc1c(C(=O)Nc2ccccc2F)sc2nc3c(cc12)C(=O)CCC3`, the growth is reported as -15.2% (active).
With `COC(=O)[C@H](Cc1cn(C)cn1)NC(=O)[C@@H](NC(=O)Nc1cc(C(F)(F)F)cc(C(F)(F)F)c1)C(C)C` the growth was -60.4% [100 µM] (active).
In the case of `CC1(C)CC[C@]2(C(=O)N3CCOCC3)CC[C@]3(C)C(=CC[C@@H]4[C@@]5(C)C/C(=C/c6ccccn6)C(=O)C(C)(C)[C@@H]5CC[C@]43C)[C@@H]2C1`, the growth is reported as 40.8%.
`O=c1cc(CNc2cc(F)cc(F)c2)c2ccc(I)cc2[nH]1` gave a growth of 19%.
